Screens as filed in PubChem.
In the library only some 8.5% were active in any assay of this set; here they are far more common.
Sfp inh: inhibitors of Bacillus subtilis Sfp phosphopantetheinyl transferase. hit rate 3.5% among 310,000. Biochemical Sfp PPTase activity, qHTS. Potency, µM, most hits filed as inhibitors; active means well fitted curve in the direction sought with a large enough effect; inconclusive means small, poorly fitted or top-dose-only effect, or another doubt; inactive means no such curve, though single readings can be large; an effect the other way counts as inactive or inconclusive;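 further: the enzyme is Sfp with the accession as filed and its product quenches rhodamine fluorescence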
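Fluorescence-quenching assay: 15 nM Sfp-PPTase preincubated 15 min at room temperature with compound, then 5 uM rhodamine-CoA and 12.5 uM BHQ-2-labelled YbbR peptide added. Fluorescence (ex 525/em 598 nm) read at start and after 30 min; difference gives rate.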
RGS12 GoLoco inh: RGS12 GoLoco-Gai1 interaction inhibition. P63096. hit rate 0.44% among 230,000. Gai1:RGS12 GoLoco peptide FP, rhodamine, 10 min. Potency, µM (titrated, usually from 61.6 µM), most hits filed as inhibitors. AID 880; active means well fitted inhibition curve with a large enough effect, not every such curve was filed as active; inactive means no such curve, though single readings can be large or run the other way; further: nearly all actives have a fitted effect of over 30% in size
Target sequence (P63096 whole entry, looked up): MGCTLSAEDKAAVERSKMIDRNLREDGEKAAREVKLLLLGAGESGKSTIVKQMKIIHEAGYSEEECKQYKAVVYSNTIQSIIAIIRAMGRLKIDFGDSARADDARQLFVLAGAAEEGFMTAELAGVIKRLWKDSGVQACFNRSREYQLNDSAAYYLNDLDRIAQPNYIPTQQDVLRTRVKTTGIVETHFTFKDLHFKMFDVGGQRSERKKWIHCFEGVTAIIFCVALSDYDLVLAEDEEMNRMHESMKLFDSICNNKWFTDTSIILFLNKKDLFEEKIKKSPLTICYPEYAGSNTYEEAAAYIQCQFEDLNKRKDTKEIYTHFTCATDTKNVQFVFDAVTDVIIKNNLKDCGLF
NPSR antagonist: antagonists of human neuropeptide S receptor cAMP signaling | Q6W5P4 | CHO-NPSR cells, cAMP TR-FRET, antagonist mode | Potency, µM (titrated, usually from 38.3 µM), actives largely listed as inhibitors | hit rate 1% among 220,000; active means well fitted curve in the direction sought with a large enough effect; inconclusive means small, poorly fitted or top-dose-only effect, or another doubt; inactive means no such curve, though single readings can be large; an effect the other way counts as inactive or inconclusive; further: nearly all actives have a fitted effect of over 50% in size
Target sequence (Q6W5P4 whole entry, looked up): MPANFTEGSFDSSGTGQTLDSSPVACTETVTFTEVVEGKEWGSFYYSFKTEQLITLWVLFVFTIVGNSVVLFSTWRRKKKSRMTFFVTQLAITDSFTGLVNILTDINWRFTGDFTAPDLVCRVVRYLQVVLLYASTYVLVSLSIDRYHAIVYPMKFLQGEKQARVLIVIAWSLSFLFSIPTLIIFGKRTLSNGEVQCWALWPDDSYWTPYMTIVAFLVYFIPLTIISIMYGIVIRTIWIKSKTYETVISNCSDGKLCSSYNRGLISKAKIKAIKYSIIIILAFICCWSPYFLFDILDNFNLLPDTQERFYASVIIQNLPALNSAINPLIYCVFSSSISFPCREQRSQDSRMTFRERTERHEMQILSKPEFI
ALDH1A1 block: blocks purified human ALDH1A1 activity. hit rate 7.3% among 220,000. Purified ALDH1A1, NADH fluorescence, propionaldehyde substrate. AID 1030. Potency, µM (series often up to 75.3 µM), actives largely listed as inhibitors. P00352
JMJD2E inh: blocks human JMJD2E demethylase activity; B2RXH2; JMJD2E catalytic domain, FDH-coupled NADH fluorescence (FDH is formaldehyde dehydrogenase); Potency, µM (titrated, usually from 57.1 µM), actives largely listed as inhibitors; hit rate 1.6% among 230,000; AID 2147; further: nearly all actives have a fitted effect of over 50% in size
FBPA coupling cs: counter-screen for Giardia aldolase inhibitors: coupling enzyme system. coupling enzyme system counterscreen, AmpLite Red fluorescence. activity change, negative = inhibition, % at 58.2 µM, hits read low. hit rate 0.67% among 290,000; in the data active means activity change below about -30%
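Coupling enzymes only (glyceraldehyde-3-phosphate) + compound, at 57.5 uM final, 10 min RT; add substrate/coupling/AmpLite Red mix, 20 min RT; fluorescence ex 525/em 598 nm. Actives flag coupling-system interference.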
Large screens that a line does not name were inactive. Unless noted, the call rests on the fitted dose curve; in most records, active means well fitted inhibition curve with a large enough effect (not every such curve was filed as active); inconclusive means small, poorly fitted or top-dose-only effect, or another doubt; inactive means no such curve, though single readings can be large or run the other way.

CC(C)OC(=O)c1cccc(-c2ccc(C=O)o2)c1	Sfp inh inconclusive, ALDH1A1 block 6.31µM
CC(C)(C)OC(=O)N[C@@H](Cc1ccccc1)c1nnc(S(=O)(=O)Cc2ccccc2)o1	Sfp inh 8.9µM, RGS12 GoLoco inh 18µM, NPSR antagonist inconclusive, ALDH1A1 block inconclusive
CCCC(=O)NC(c1cccs1)c1cc([N+](=O)[O-])c2cccnc2c1O (configuration not stated)	Sfp inh 2.5µM, JMJD2E inh 10µM, FBPA coupling cs -32
Nn1c(=O)c2ccccc2n2c(SCc3ccccc3)nnc12	ALDH1A1 block 14.1µM
CC(C)C(=O)NC(c1ccccc1)c1cc([N+](=O)[O-])c2cccnc2c1O (configuration not stated)	JMJD2E inh inconclusive
O=S(=O)(c1cccc(F)c1)N1CCC(CO)(Cc2cccc(F)c2)CC1	none
Cc1ccc(CN(C(=O)c2cc(=O)c3cc(C)cc(C)c3o2)C2CCS(=O)(=O)C2)cc1 (configuration not stated)	none (no result: ALDH1A1 block)
CC(C)NC(C(=O)Nc1cc(Cl)cc(Cl)c1)c1ccccc1 (configuration not stated)	ALDH1A1 block 11µM
Cc1nc2ccccn2c1C(=O)NNS(=O)(=O)c1ccc(Cl)cc1	ALDH1A1 block 8.9µM
O=C1CCCC/C1=C\Nc1ccc(O)cc1	Sfp inh 22µM, ALDH1A1 block 14µM, JMJD2E inh inconclusive, FBPA coupling cs -68
Cc1ccc(/C=C2\C(=O)ON=C2c2ccccc2)o1	ALDH1A1 block inconclusive
COc1ccc(NC(=O)NCCN2CCN(c3cccc(Cl)c3)CC2)cc1	Sfp inh inconclusive, FBPA coupling cs -32.0
Cc1ccc(/C=N/N2C(=O)C3C(C2=O)C2C=CC3C23CC3)o1 (configuration not stated)	ALDH1A1 block inconclusive
CC[C@]1(c2ccccc2)NC(=O)NC1=O	none (no result: RGS12 GoLoco inh, NPSR antagonist, ALDH1A1 block, JMJD2E inh)
CN(/N=C/c1cc(Cl)cc(Cl)c1O)C(=S)NC(C)(C)C	ALDH1A1 block inconclusive, JMJD2E inh 32µM
Cc1cc(=O)[nH]c(N=N/C(=N/Nc2ccc(O)cc2)c2ccccc2)n1	ALDH1A1 block 14µM
CC(C)C(=O)c1cc2c(cc1NC(=O)Nc1cccc3ccccc13)OCCO2	NPSR antagonist inconclusive, ALDH1A1 block inconclusive, JMJD2E inh inconclusive
COc1ncc2nc(-c3ccccc3)c(=O)n(C[C@H]3CCCO3)c2n1	ALDH1A1 block inconclusive (no result: NPSR antagonist, JMJD2E inh)
CCOC(=O)N1CCC(NC(=O)c2oc3c(F)cccc3c2C)CC1	none (no result: RGS12 GoLoco inh, NPSR antagonist, ALDH1A1 block, JMJD2E inh)
Cc1cccc(NC(=O)CSc2nnc([C@@H]3CCCN3C(=O)OC(C)(C)C)o2)c1C	ALDH1A1 block 3.55µM
O=c1[nH]c2c(s1)C(c1cccnc1)C1C3CCC(C3)C1S2 (configuration not stated)	none (no result: ALDH1A1 block)
CC(=O)C1=C(O)C(=O)OC1c1ccc(C)cc1 (configuration not stated)	ALDH1A1 block inconclusive
CC1(C)CC(=O)C2=C(C1)Nc1ccccc1N=C2	Sfp inh 40µM, ALDH1A1 block 1.8µM, JMJD2E inh inconclusive
COc1ccc(C(=O)NCc2nnc(SCC(=O)N3CCc4ccccc43)n2CCc2ccccc2)cc1	ALDH1A1 block 0.63µM
C=CCN1C(=O)N/C(=C/c2ccc(C)o2)C1=O	Sfp inh 10µM, ALDH1A1 block 7.9µM, JMJD2E inh 18µM, FBPA coupling cs -39
O=C(Oc1ccccc1/C=C\C(=O)c1cc2ccccc2o1)c1ccccc1	ALDH1A1 block 11µM
Cc1cccc(N2NC(=O)/C(=C/c3ccc(-c4ccc(Cl)c(C(=O)O)c4)o3)C2=O)c1	ALDH1A1 block inconclusive, JMJD2E inh inconclusive
CCn1c(C)c(C(C)=O)c(N2CCN(C(c3ccccc3)c3ccccc3)CC2)nc1=S	Sfp inh inconclusive, ALDH1A1 block 14µM
COc1ccc(NCC(=O)N/N=C(\C)c2cc3ccccc3o2)cc1	ALDH1A1 block 25µM, JMJD2E inh inconclusive
Cc1c(C(c2cccc(Br)c2)c2c(C)n(C)n(-c3ccccc3)c2=O)c(=O)n(-c2ccccc2)n1C	none (no result: RGS12 GoLoco inh, NPSR antagonist, ALDH1A1 block, JMJD2E inh)
CCCCCOC(=O)Cn1c(=O)oc2ccccc21	none
CCNc1ncc2nc(-c3ccc(F)cc3)c(=O)n(CCC#N)c2n1	ALDH1A1 block inconclusive (no result: NPSR antagonist, JMJD2E inh)
COc1ccc(C2NC(=O)NC(C)=C2[N+](=O)[O-])cc1 (configuration not stated)	none (no result: RGS12 GoLoco inh, NPSR antagonist, ALDH1A1 block, JMJD2E inh)
CC(=O)c1ccc(-c2nnc(CCC(=O)N(C)Cc3c(C)nc4ccccn34)o2)s1	ALDH1A1 block inconclusive
Clc1ncnc2c1oc1ccccc12	none
O=C1N=c2ccccc2=C1c1sc(Nc2ccc(O)cc2)nc1O	Sfp inh 56.2µM, ALDH1A1 block inconclusive
CCOC(=O)N1CCC(NC(=O)C2CCN(C(=O)c3cc4oc(C)cc4n3Cc3c(F)cccc3Cl)CC2)CC1	Sfp inh 20µM, ALDH1A1 block 20µM
CCCC(=NCCc1c(C)[nH]c2ccccc12)C1=C(O)CC(c2ccccc2)CC1=O (configuration not stated)	none
CC(=C\C(=O)O)/C(=C/c1ccc(C)o1)C(=O)O	Sfp inh 4.5µM, ALDH1A1 block 22µM
c1ccc(-c2ncc3ccccn23)cc1	Sfp inh 16µM, ALDH1A1 block inconclusive, JMJD2E inh inconclusive
CC1CCCN(c2nc(NCc3ccco3)nc(N)c2[N+](=O)[O-])C1 (configuration not stated)	ALDH1A1 block 2µM
O=C(NCc1ccco1)C(=O)NCC(c1ccco1)N1CCOCC1 (configuration not stated)	none
O=C(NN1C(=O)/C(=C\c2ccc(O)c([N+](=O)[O-])c2)SC1=S)c1ccccc1Cl	NPSR antagonist inconclusive, ALDH1A1 block 14.1µM
Cc1cn([C@H]2C[C@@H](N=[N+]=[N-])[C@@H](CO)O2)c(=O)[nH]c1=O	none (no result: Sfp inh, FBPA coupling cs)
CCCOc1cccc(C2C(C(=O)c3cccs3)=C(O)C(=O)N2Cc2cccnc2)c1 (configuration not stated)	none (no result: ALDH1A1 block)
O=C(C1CC(=O)N(c2ccccc2)C1)N1CCN(c2ccccc2F)CC1 (configuration not stated)	none (no result: RGS12 GoLoco inh, NPSR antagonist, ALDH1A1 block, JMJD2E inh, FBPA coupling cs)
Cn1nnnc1SCc1csc(Nc2ccccc2)n1	Sfp inh 50.1µM
